Activity calls are given as the source filed them.
How the values were obtained:
[1] = test system: Plasmodium falciparum Sir2 (PF13_0152, Sir2A); assay: pfSir2 binders on small-molecule microarrays, primary screen, biochemical, small-molecule microarray, 635 nm fluorescence (AID 1098); conditions: small-molecule microarray binding, fluorescence 635 nm; higher = more signal;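 also: score merges spot fluorescence intensity with its signal-to-noise ratio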
[2] = small-molecule microarray binders of probe aDKK1, primary screen, biochemical, biotinylated probe, 635/667 nm fluorescence (AID 1099); conditions: higher = more signal;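 also: score merges 667nm spot fluorescence with signal to noise across triplicate slides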
[3] = small-molecule microarray binders of probe aCHRDL2, primary screen, biochemical, biotinylated probe, 635/667 nm fluorescence (AID 1100); conditions: higher = more signal
[4] = splicing luciferase reporter signal modulators, primary screen, spliceosome inhibition project, cell-based, HEK293, splice +/- reporter (AID 1101); conditions: luminescence, 24 h, higher = more signal, called active from +8 up or from −8 down;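 also: HEK293 cells carrying a splicing-competent luciferase reporter gene; test concentration not given here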
[5] = target: Fibroblast growth factor 10 (Homo sapiens) (UniProt O15520); assay: FGF10 binders on small-molecule microarrays, primary screen, biochemical, small-molecule microarray, 635 nm fluorescence (AID 1102); conditions: FGF10 binding, fluorescence 635 nm, higher = more signal
Fibroblast growth factor 10 (Homo sapiens), sequence (O15520 whole entry, looked up): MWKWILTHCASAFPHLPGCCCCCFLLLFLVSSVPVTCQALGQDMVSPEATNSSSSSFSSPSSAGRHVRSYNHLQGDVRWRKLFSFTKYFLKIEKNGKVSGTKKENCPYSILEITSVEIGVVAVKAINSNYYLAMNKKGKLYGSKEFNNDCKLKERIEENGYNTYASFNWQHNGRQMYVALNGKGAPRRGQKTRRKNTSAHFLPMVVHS

[6] = test system: glycogen synthase kinase-3 (GSK3A per assay name; protocol says GSK3B); assay: GSK3 binders on small-molecule microarrays, primary screen, biochemical, small-molecule microarray, 635 nm fluorescence, GSK3A (AID 1103); conditions: small-molecule microarray binding, fluorescence 635 nm; higher = more signal; also: the record names both GSK3A and GSK3B
[7] = target: Epidermal growth factor receptor (Homo sapiens) (UniProt P00533); assay: EGFR binders on small-molecule microarrays, primary screen, biochemical, small-molecule microarray, 635 nm fluorescence (AID 1104); conditions: EGFR binding, higher = more signal;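 also: score merges 667 nm emission intensity with spot signal to noise over triplicate slides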
Epidermal growth factor receptor (Homo sapiens), sequence (P00533 whole entry, looked up): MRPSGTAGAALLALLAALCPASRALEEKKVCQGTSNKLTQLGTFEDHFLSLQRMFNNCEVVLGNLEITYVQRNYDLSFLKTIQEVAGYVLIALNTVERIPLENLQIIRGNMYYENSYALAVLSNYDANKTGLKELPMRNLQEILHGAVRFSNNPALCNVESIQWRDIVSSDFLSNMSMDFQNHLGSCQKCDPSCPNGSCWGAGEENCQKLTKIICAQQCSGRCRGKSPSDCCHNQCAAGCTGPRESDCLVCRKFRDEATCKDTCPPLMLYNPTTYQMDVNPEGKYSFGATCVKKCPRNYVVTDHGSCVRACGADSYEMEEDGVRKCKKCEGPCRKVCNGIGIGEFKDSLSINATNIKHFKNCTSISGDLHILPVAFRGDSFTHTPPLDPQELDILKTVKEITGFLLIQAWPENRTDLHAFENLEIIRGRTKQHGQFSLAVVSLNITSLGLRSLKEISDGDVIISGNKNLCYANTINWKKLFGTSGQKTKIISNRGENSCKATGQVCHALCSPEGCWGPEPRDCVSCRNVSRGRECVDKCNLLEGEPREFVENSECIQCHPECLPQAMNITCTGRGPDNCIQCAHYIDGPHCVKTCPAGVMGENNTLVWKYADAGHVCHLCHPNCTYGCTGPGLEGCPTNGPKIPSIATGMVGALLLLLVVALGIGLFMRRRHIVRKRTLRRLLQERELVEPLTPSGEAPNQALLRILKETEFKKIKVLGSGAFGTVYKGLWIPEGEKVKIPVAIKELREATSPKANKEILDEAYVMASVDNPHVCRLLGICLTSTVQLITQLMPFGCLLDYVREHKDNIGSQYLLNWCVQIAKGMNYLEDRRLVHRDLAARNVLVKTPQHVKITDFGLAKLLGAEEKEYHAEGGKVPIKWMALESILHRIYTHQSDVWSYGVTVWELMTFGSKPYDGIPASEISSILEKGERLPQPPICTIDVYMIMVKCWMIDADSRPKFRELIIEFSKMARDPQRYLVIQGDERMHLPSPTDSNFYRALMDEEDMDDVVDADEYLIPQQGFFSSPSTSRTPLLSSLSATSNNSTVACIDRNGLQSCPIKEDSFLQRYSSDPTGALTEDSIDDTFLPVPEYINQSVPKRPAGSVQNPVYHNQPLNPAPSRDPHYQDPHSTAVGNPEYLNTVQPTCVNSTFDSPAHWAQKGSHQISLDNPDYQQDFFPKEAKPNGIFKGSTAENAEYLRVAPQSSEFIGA

[8] = target: Follistatin-related protein 3 (Homo sapiens) (UniProt O95633); assay: FSTL3 binders on small-molecule microarrays, primary screen, biochemical, small-molecule microarray, 635 nm fluorescence (AID 1105); conditions: FSTL3 binding, higher = more signal;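 also: score merges emission near 667 nm and signal to noise per printed spot across three slides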
Follistatin-related protein 3 (Homo sapiens), sequence (O95633 whole entry, looked up): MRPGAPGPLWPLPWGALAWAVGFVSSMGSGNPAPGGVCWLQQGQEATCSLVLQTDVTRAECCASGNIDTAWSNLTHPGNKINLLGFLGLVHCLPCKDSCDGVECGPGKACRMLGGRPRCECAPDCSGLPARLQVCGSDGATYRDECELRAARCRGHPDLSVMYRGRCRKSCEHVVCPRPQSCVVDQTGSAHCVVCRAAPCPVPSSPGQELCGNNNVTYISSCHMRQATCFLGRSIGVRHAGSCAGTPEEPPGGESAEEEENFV

[9] = target: Dickkopf-related protein 1 (Homo sapiens) (UniProt O94907); assay: DKK1 binders on small-molecule microarrays, primary screen, biochemical, small-molecule microarray, 635 nm fluorescence scan (AID 1106); conditions: DKK1 binding, higher = more signal;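 also: score merges emission near 667 nm with signal to noise over three replicate slides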
Dickkopf-related protein 1 (Homo sapiens), sequence (O94907 whole entry, looked up): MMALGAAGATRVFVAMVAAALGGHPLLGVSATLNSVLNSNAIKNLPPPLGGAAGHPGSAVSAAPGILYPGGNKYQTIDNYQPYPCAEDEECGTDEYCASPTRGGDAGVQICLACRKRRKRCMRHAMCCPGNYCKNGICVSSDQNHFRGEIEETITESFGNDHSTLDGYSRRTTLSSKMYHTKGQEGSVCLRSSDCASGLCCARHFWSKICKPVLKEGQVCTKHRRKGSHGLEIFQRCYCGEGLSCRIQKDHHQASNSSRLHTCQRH

[10] = test system: Inhibin beta A chain (activin A); assay: INHBA (activin A) binders on microarrays, primary screen, biochemical, small-molecule microarray, 635 nm fluorescence scan (AID 1107); conditions: small-molecule microarray binding, higher = more signal;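 also: mouse activin A protein probed at 4.33 µg/mL on printed slides; score merges bound-protein fluorescence near 667 nm with spot signal-to-noise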
[11] = test system: Human papillomavirus type 1a protein E7 (residues 44-93); assay: HPV1a E7 fragment binders on microarrays, primary screen, biochemical, small-molecule microarray, residues 44-93, 635 nm fluorescence (AID 1108); conditions: small-molecule microarray binding, fluorescence 635 nm; higher = more signal;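 also: E7 fragment applied at 1 µg/mL in TBST for 1 h at 4 C; score combines spot fluorescence with its signal to noise ratio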
[12] = modulators of HCV replicon luciferase signal, primary screen, HCV replication inhibitor project, Huh7 cells, luciferase reporter (AID 1109); conditions: 48 h, higher = more signal;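 also: huh7 hepatoma cells harbouring a luciferase neomycin HCV replicon reporter; luciferase luminescence as measure of HCV replicon replication; test concentration not given here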
[13] = target: Left-right determination factor 2 (Homo sapiens) (UniProt O00292); assay: LEFTY2 binders on small-molecule microarrays, primary screen, biochemical, small-molecule microarray, 635 nm fluorescence scan (AID 1110); conditions: LEFTY2 binding, higher = more signal
Left-right determination factor 2 (Homo sapiens), sequence (O00292 whole entry, looked up): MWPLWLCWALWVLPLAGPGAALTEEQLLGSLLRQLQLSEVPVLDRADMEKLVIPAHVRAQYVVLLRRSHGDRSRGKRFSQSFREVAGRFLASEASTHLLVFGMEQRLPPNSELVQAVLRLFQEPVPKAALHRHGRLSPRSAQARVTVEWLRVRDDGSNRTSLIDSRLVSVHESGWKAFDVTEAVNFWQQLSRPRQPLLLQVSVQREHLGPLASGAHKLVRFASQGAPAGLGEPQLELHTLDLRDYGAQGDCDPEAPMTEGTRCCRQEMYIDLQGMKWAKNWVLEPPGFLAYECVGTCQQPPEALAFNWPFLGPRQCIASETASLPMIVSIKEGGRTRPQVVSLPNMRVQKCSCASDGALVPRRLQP

[14] = target: Calmodulin-1 (Homo sapiens) (UniProt P0DP23); assay: CALM1 binders on microarrays, EGTA buffer, profiling panel, biochemical, small-molecule microarray, Cy5-labelled CALM1 (AID 1111); conditions: Cy5-CALM1 binding fluorescence, higher = more signal;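 also: labelled calmodulin applied in Tris saline Tween buffer holding calcium plus EGTA and DTT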
[15] = target: Calmodulin-1 (Homo sapiens) (UniProt P0DP23); assay: calcium-bound CALM1 binders on microarrays, profiling panel, artefact control for SMM control-protein annotation, biochemical, small-molecule microarray, Cy5-labelled CALM1, plus calcium (AID 1112); conditions: Cy5-CALM1 binding fluorescence, higher = more signal;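 also: score merges spot fluorescence with signal to noise from triplicate slides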
[16] = small-molecule microarray binders of probe aWnt5a, primary screen, biochemical, biotinylated probe, 635/667 nm fluorescence (AID 1113); conditions: higher = more signal;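 also: score merges 667 nm fluorescence intensity with signal-to-noise per printed feature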
[17] = small-molecule microarray binders of probe aShh, primary screen, biochemical, biotinylated probe, 635/667 nm fluorescence (AID 1114); conditions: higher = more signal;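 also: probe is biotin-labelled aShh protein from a stem cell growth factor screen; measures binding of labelled protein to compounds printed on the slide; score merges feature fluorescence at 667 nm with signal-to-noise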
[18] = small-molecule microarray binders of probe aNog, primary screen, biochemical, biotinylated probe, 635/667 nm fluorescence (AID 1115); conditions: higher = more signal;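 also: probe is biotinylated aNog protein used at 0.15 µg/mL for 1 h at 4 C; z-score combines 667 nm fluorescence of each spot with its signal to noise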
[19] = target: Torsin-1A-interacting protein 1 (Homo sapiens) (UniProt Q5JTV8); assay: LAP1 binders from COS7 cell lysate, primary screen, small-molecule microarray, 635/667 nm fluorescence (AID 1116); conditions: COS7-hLAP1 lysate binding, 635 nm fluorescence, higher = more signal
Torsin-1A-interacting protein 1 (Homo sapiens), sequence (Q5JTV8 whole entry, looked up): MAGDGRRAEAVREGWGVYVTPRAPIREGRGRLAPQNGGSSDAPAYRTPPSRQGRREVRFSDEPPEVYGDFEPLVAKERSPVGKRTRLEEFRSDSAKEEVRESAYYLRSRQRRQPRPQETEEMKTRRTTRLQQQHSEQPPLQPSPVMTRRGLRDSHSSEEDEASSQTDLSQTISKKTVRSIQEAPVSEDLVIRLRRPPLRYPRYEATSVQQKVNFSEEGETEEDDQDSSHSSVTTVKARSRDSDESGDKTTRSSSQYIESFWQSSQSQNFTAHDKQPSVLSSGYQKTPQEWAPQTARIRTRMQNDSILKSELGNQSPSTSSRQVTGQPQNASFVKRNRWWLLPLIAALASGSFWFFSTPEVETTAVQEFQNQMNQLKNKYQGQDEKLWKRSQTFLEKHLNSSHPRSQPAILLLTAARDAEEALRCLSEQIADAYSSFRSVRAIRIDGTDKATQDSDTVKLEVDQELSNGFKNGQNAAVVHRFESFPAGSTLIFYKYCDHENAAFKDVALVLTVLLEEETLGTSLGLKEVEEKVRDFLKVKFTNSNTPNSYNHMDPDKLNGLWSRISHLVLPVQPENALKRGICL

[20] = target: Alpha-bungarotoxin (Bungarus multicinctus) (UniProt P60615); assay: alpha-bungarotoxin binders on microarray, profiling panel, artefact control for SMM control protein annotation, biochemical, small-molecule microarray, Alexa647 label, 635/667 nm fluorescence (AID 1117); conditions: alpha-BTX-A647 binding fluorescence, higher = more signal
Alpha-bungarotoxin (Bungarus multicinctus), sequence (P60615 whole entry, looked up): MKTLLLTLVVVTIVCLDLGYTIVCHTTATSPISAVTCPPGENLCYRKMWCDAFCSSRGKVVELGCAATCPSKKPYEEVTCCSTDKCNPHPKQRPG

Row | Compound | composite z-score [1] | composite z-score [2] | composite z-score [3] | z-score [4] | composite z-score [5] | composite z-score [6] | composite z-score [7] | composite z-score [8] | composite z-score [9] | composite z-score [10] | composite z-score [11] | z-score [12] | composite z-score [13] | composite z-score [14] | composite z-score [15] | composite z-score [16] | composite z-score [17] | composite z-score [18] | composite z-score [19] | composite z-score [20]
1 | O=C1OCCC=C[C@H]2OC34C=CCN(c5ccc6ccccc6c5)C(=O)[C@H]3N(CCCO)C(=O)[C@@H]4C12 (stereo not given in full) | 0.933 | -0.258 | 0.637 | -1 (inactive) | -1.62 | -2.21 | -1.93 | -1.94 | -1.8 | -2.42 | -2 | -0.24 | -1.31 | -0.834 | -0.885 | -0.294 | -0.153 | 0.181 | -1.25 | -1.27
2 | COC(=O)C1=CC(CCCO)=CC(c2ccc(CN3CCCC3)cc2)N(Cc2cccc(OC(F)(F)F)c2)C=C1C(=O)OC (stereo not given) | 1.26 | 0.752 | 0.82 | -0.656 (inactive) | 0.641 | 0.68 | 0.121 | 0.637 | -0.271 | 0.976 | 1.38 | -1.18 | 0.0706 | 2.08 | 0.695 | -0.172 | -0.0953 | 0.947 | 2.1 | 1.89
3 | Cc1ccc(S[C@]2(C(=O)NC(C)C)CC(=O)N(Cc3cc(C(F)(F)F)cc(C(F)(F)F)c3)[C@@H]2c2ccc(CO)cc2)cc1 | 1.45 | -0.227 | 0.675 | 0.681 (inactive) | -0.671 | -1.27 | -1.48 | -1.57 | -1.5 | -0.403 | -0.411 | -0.343 | -1.76 | -0.491 | 0.0262 | 0.0857 | -0.393 | -0.143 | 0.0702 | 0.26
4 | CCCCCCCCCC(O)C1C=CC2C(=O)N(c3ccccc3)C(=O)C2N1Nc1cc(OC)c(OC)c(OC)c1 (stereo not given) | 1.04 | -0.0249 | 0.662 | -0.901 (inactive) | -0.4 | -0.214 | -0.381 | -0.246 | -1.12 | 0.655 | 0.903 | -2.58 | -1.12 | 1.01 | 1.03 | -0.0685 | 0.239 | 0.641 | 0.559 | 0.774
5 | C=C(/C(=C/C[C@H](OC(C)=O)c1ccc(CO)o1)c1cnc2ccccc2c1)C(C)C | 1.1 | -0.151 | -0.483 | 0.652 (inactive) | 1.44 | 1.21 | 0.845 | 1.58 | 0.643 | 1.52 | 1.43 | -2.23 | 0.552 | 1.4 | -0.24 | -0.0643 | 0.149 | 0.33 | 1.07 | 2.15
6 | COc1ccc([Si](C)(C)[C@H]2[C@H](CC(=O)N3CCC[C@H]3CO)O[C@@]3(C(=O)N(Cc4ccc(N5CCOC5=O)cc4)c4ccccc43)[C@@H]2C)cc1 | 1.08 | -0.214 | -0.246 | 0.467 (inactive) | 1.22 | 1.14 | 0.737 | 1.06 | 0.672 | 0.378 | 1.37 | -2.52 | 0.75 | 0.655 | 0.0967 | 0.0194 | -0.223 | -0.172 | 0.833 | 1.08
7 | CC(=O)NCCCC[C@@H]1NC(=O)[C@@H]2C[C@H](C(=O)NCCCCCN)[C@H](c3cccc(OCCO)c3)N2C1=O | 1.05 | 0.681 | 0.0358 | -1.29 (inactive) | 1.24 | 0.533 | 0.504 | 1.33 | 0.823 | 0.488 | 0.794 | -0.0844 | 0.736 | 1.09 | 0.634 | 0.0546 | 0.663 | 0.489 | 1.03 | 1.16
8 | O=C(C1N=C(c2ccc(OCCCO)cc2)N(c2ccccc2)O1)N1CCCCC1 (stereo not given) | 0.984 | 0.88 | 0.0556 | -0.577 (inactive) | 0.648 | 1.22 | -0.0036 | 0.181 | 0.291 | 0.088 | 1.26 | 0.65 | 0.413 | 2 | 0.867 | 0.0454 | -0.229 | 0.411 | 1.25 | 1.85
9 | CC(=O)NCCCC[C@@H]1NC(=O)[C@@H]2C[C@H](C(=O)NCCCCCN)[C@H](c3ccc(O)cc3)N2C1=O | 1.49 | 1.07 | 0.656 | 0.194 (inactive) | 1.23 | 1.28 | 0.662 | 1.02 | 1.33 | 1.26 | 1.32 | -0.663 | 1.31 | 0.331 | 0.711 | 0.258 | -0.0794 | -0.158 | 1.31 | 0.766
10 | COCCCNC(=O)[C@@H]1c2ccccc2C(=O)N(C(C)C)[C@H]1c1ccc(CO)cc1 | 0.634 | -0.0293 | 0.39 | 0.555 (inactive) | -0.346 | -0.291 | -0.104 | 0.115 | 0.0487 | 0.761 | -1.72 | -0.183 | 0.0506 | 0.355 | 0.254 | -0.0828 | -0.221 | -0.1 | 0.846 | 0.886
11 | C=CCNC(=O)[C@@H]1[C@H]2C(=O)O[C@H](c3ccccc3)[C@H](c3ccccc3)N2[C@H](c2ccccc2OCCO)[C@@]12C(=O)N(C(=O)OCCOC)c1ccc(C#CC3(O)CCCCCC3)cc12 | 1.17 | 0.0347 | 0.31 | -0.692 (inactive) | 0.87 | 1.3 | 0.598 | 1.36 | 0.579 | 1.13 | 1.23 | -2.27 | 0.694 | 0.66 | 0.212 | -0.0566 | -0.0035 | -0.0224 | 1.35 | 0.859

Source: PubChem BioAssay
